Assay [1] is described as follows: qHTS assay to identify small molecule agonists of the peroxisome proliferator-activated receptor delta (PPARd) signaling pathway - cell viability counter screen (AID 743211). Also: nearly all actives have a fitted effect of over 55% in size. Also: potency is read from the fitted curve at half-maximal effect. The method, boiled down:
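Counter screen for cytotoxicity run in parallel with the PPARd reporter screen. Beta-lactamase reporter HEK293H cells exposed to compounds 17 h; ATP-based CellTiter-Glo luminescence quantified viability.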
On the technique in general: Quantitative high-throughput screening tests each substance at several concentrations.

The target in assay [2] is Peroxisome proliferator-activated receptor delta (Homo sapiens) (UniProt Q03181). Kind of assay: qHTS assay to identify small molecule antagonists of the peroxisome proliferator-activated receptor delta (PPARd) signaling pathway (AID 743215; active = well fitted inhibition curve with a large enough effect in the signal ratio in the repeat runs, not every such curve was filed as active; the % refers to the signal ratio;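 also: cells stimulated with agonist L165041 at 300 nM final during compound exposure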; also: potency is read from the fitted curve at half-maximal effect). In outline:
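Inhibition of L165041-driven (300 nM final) PPARd signaling is scored in HEK293H UAS-bla cells. Exposure lasts 17 h at 37 C; beta-lactamase activity is then read by FRET substrate fluorescence after 2 h at room temperature.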

Assay [3] is described as follows: qHTS assay to identify small molecule agonists of the farnesoid-X-receptor (FXR) signaling pathway - cell viability counter screen (AID 743218). Also: nearly all actives have a fitted effect of over 45% in size. Also: potency is read from the fitted curve at half-maximal effect. In outline:
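Cytotoxicity counter-screen run in parallel, same wells: FXR-UAS-bla HEK 293T cells dosed 16 h at 37 C, viability read by CellTiter-Glo luminescence after 30 min at room temperature.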

Assay [4] has as its target Bile acid receptor (Homo sapiens) (UniProt Q96RI1). The assay is described as follows: qHTS assay to identify small molecule agonists of the farnesoid-X-receptor (FXR) signaling pathway (AID 743220; active = well fitted activation curve with a large enough effect in the signal ratio in the repeat runs, not every such curve was filed as active; the % refers to the signal ratio). The method, boiled down:
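Beta-lactamase reporter under UAS control in GeneBLAzer FXR HEK 293T cells (5000/well) measured with LiveBLAzer FRET substrate after 2 h at room temperature. Compound exposure lasted 16 h at 37C.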

A short description of assay [5]: qHTS assay to identify small molecule antagonists of the farnesoid-X-receptor (FXR) signaling pathway - cell viability counter screen (AID 743221; active = well fitted cell-killing curve with a large enough effect in the repeat runs, not every such curve was filed as active; also: nearly all actives have a fitted effect of over 50% in size; also: potency is read from the fitted curve at half-maximal effect). In outline: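 Multiplexed counter screen: viability of FXR-bla HEK 293T cells under agonist stimulation by chenodeoxycholic acid (50 uM, final) and test compound for 16 h at 37 C, measured by CellTiter-Glo luminescence in the reporter wells.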

Assay [6] is described as follows: qHTS assay to identify small molecule antagonists of the peroxisome proliferator-activated receptor delta (PPARd) signaling pathway - cell viability counter screen (AID 743213). Also: nearly all actives have a fitted effect of over 50% in size. Also: potency is read from the fitted curve at half-maximal effect. In outline: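 PPARd-bla HEK293H cells were treated with compounds plus agonist L165041 (300 nM final) for 17 h at 37 C. Viability was then read in the same wells by CellTiter-Glo luminescence after 30 min at room temperature.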

For assay [7], the target named is Vitamin D3 receptor (Homo sapiens) (UniProt P11473). The assay is described as follows: qHTS assay to identify small molecule agonists of the vitamin D receptor (VDR) signaling pathway (AID 743222; calls by dose curve; also: potency is read from the fitted curve at half-maximal effect). The method, boiled down: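 Quantitative HTS agonist-mode screen: compounds in DMSO were pin-transferred onto VDR-bla cells and incubated 16 h at 37C, 5% CO2. Reporter activity was detected with LiveBLAzer B/G FRET substrate after 2 h at room temperature.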
Vitamin D3 receptor (Homo sapiens), sequence (P11473 whole entry, looked up): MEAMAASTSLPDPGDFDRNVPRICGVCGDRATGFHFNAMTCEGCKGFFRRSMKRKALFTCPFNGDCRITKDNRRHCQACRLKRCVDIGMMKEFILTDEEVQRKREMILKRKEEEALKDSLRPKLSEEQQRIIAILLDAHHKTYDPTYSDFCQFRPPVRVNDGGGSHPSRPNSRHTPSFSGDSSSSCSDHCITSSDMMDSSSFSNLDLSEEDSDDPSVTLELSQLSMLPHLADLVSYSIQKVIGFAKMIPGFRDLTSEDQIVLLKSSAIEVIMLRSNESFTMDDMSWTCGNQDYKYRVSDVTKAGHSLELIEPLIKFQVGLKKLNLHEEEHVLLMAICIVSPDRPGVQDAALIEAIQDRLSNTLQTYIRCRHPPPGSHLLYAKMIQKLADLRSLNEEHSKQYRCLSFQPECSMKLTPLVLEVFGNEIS

Assay [8] has the same target. The assay is described as follows: qHTS assay to identify small molecule antagonists of the vitamin D receptor (VDR) signaling pathway (AID 743223; active = well fitted inhibition curve with a large enough effect in the signal ratio in the repeat runs, not every such curve was filed as active; the % refers to the signal ratio; also: potency is read from the fitted curve at half-maximal effect). The method, boiled down:
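Cells carrying a VDR-driven beta-lactamase reporter (VDR-bla) were co-treated with compound and 3 nM final 1alpha,25-dihydroxyvitamin D3 for 16 h at 37C; reporter activity was measured as FRET substrate fluorescence after 2 h at room temperature.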

In assay [9] the target is Peroxisome proliferator-activated receptor delta (Homo sapiens) (UniProt Q03181). Kind of assay: qHTS assay to identify small molecule agonists of the peroxisome proliferator-activated receptor delta (PPARd) signaling pathway (AID 743212; calls by dose curve). In outline:
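A PPARd-bla HEK293H line with beta-lactamase under an Upstream Activator Sequence is treated with compounds at 37 C. Substrate loading for 2 h at room temperature precedes the fluorescence measurement.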

The structures appear in SMILES notation. Where “and” joins values, the source holds several entries; their conditions need not be identical. Identical values can stand only once. Inconclusive results are not listed. Calls of active or inactive are those of the source. Unless noted, calls follow the shape of the dose curve; as a rule, active = well fitted curve in the direction sought with a large enough effect in the repeat runs; inconclusive = weak or mixed curves; inactive = no such curve, though single readings can be large; an effect the other way counts as inactive or inconclusive.

Potency data for 24 compounds are collected here from PubChem BioAssay (Tox21).

Bile acid receptor (Homo sapiens), sequence (Q96RI1 whole entry, looked up): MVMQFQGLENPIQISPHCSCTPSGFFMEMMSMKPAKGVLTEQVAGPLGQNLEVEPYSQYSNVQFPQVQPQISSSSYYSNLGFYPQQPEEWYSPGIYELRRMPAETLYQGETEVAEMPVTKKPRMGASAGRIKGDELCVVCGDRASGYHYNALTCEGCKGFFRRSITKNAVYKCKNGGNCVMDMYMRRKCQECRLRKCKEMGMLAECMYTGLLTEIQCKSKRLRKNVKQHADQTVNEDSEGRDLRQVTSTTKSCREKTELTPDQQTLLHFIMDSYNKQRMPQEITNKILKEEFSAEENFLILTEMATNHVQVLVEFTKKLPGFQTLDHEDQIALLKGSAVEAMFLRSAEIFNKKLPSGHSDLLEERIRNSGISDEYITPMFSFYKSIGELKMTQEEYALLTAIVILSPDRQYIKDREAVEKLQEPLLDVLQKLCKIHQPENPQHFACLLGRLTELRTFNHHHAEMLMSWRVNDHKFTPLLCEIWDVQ
Peroxisome proliferator-activated receptor delta (Homo sapiens), sequence (Q03181 whole entry, looked up): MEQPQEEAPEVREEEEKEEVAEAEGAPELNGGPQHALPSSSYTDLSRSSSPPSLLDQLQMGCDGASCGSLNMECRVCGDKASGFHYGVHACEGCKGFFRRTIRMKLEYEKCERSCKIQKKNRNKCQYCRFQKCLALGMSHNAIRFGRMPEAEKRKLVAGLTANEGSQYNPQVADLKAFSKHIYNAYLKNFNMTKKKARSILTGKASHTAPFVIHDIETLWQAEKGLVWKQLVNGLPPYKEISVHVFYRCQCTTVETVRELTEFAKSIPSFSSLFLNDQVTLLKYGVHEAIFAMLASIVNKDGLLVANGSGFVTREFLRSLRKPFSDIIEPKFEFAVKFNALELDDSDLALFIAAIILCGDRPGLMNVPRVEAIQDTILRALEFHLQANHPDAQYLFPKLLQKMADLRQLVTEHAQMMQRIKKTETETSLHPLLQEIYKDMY

In the case of `C[n+]1cc2c3c(ccc2c2ccc4cc5c(cc4c21)OCO5)OCO3`, the Potency is 1.46 µM (active) in [1], 2.59 µM (active) in [2], 1.46 µM (active) in [3] and 1.46 µM (active) in assay [5]. In addition, the Potency result in assay [4] is “inactive”.

On to `O=c1[nH]sc2cc(Cl)ccc12`, for which the Potency in [1] was 26.6 µM (active); in [6], 11.9 µM (active). Further, in [4], the Potency entry was “inactive”.

For `Clc1ccccc1C(c1ccccc1)(c1ccccc1)n1ccnc1`, the Potency in assay [1] and in [3] was 54.9 µM (active) in each case. Moreover, the Potency entry in assay [6], in assay [7] and in assay [8] was “inactive” each time.

As for `C=CC(=O)OCC(CO)(COC(=O)C=C)COC(=O)C=C`, the Potency in [1] is 6.94 µM (active) and 11 µM (active); in [3], 19.6 µM (active) and 17.4 µM (active); in assay [5], 34.8 µM (active) and 30.9 µM (active).

Take `Nc1ccc(N)c2ccccc12`: the results for the Potency in assay [1] and in assay [3] were 15.5 µM (active) and 43.6 µM (active), respectively.

Turning to `CCCCN(CCCC)c1ccc(C(=O)c2ccccc2C(=O)O)c(O)c1`, the Potency in assay [1], in [6] and in assay [5] was 44.1 µM (active) in each case. In addition, the Potency entry in [4] is “inactive”.

For `CC(C)=CCOc1ccc(/C=C/C(=O)c2ccc(OCC=C(C)C)cc2OCC(=O)O)cc1`, the figures for the Potency in assay [1] and in assay [5] were 29.8 µM (active) and 21.1 µM (active), respectively. In addition, the Potency entry in assay [6] and in assay [7] was “inactive” each time.

As for `CC[C@@]1(O)C(=O)OCc2c1cc1n(c2=O)Cc2c-1nc1ccccc1c2/C=N/OC(C)(C)C`, the Potency in assay [1] was 11.9 µM (active); in assay [3], 13.3 µM (active).

`O=C(Nc1cccc(Cl)c1)OCC#CCCl`: the Potency in assay [1] is 38.9 µM (active); in assay [2], 11 µM (active).

For the compound `NC(=O)N1C(=O)C(C(=O)c2cc(Cl)cs2)c2cc(F)c(Cl)cc21` (centres undefined), the Potency in assay [1] is 17.4 µM (active); in assay [2] it was 13.8 µM (active); in assay [3], 3.89 µM (active); in assay [5], 24.5 µM (active).

As for `CCOC(=O)O[C@H](C)OC(=O)c1ccc2c(c1)cc(C(=O)NC1CCN(C(C)C)CC1)n2Cc1cc(-c2ccc(Cl)s2)on1`, the Potency in assay [1] was 8.14 µM (active); in [6], 18.2 µM (active); in [3], 16.2 µM (active); in [5], 45.8 µM (active); in assay [8], 16.2 µM (active).

`Cc1ccc(O)c2ncccc12`: the figures for the Potency in assay [1] and in assay [6] were 0.841 µM (active) and 1.19 µM (active), respectively. In addition, the Potency entry in assay [4] was “inactive”.

For `Cc1cccc2c1cc1ccc3cccc4ccc2c1c34`, the Potency entry in assay [1], in assay [6], in assay [3] and in assay [8] was “inactive” in each case. Also, the Potency in assay [7] was 3.16 µM (active).

Consider `CC(C)c1ccc2c(c1)CC[C@H]1[C@](C)(CN)CCC[C@]21C`, for which the Potency is 11 µM (active) in [1], 12.3 µM (active) in [3], 54.9 µM (active) in assay [5] and 49 µM (active) in assay [8].

Regarding `C/C(=C(/OCCOc1ccc(Cl)cc1)c1ccc(Cl)cc1Cl)n1ccnc1`, the Potency entry in assay [9], in assay [6], in assay [3], in assay [5], in assay [7] and in assay [8] was “inactive” throughout.

With `CCN(CCC#N)c1ccc(N=Nc2c(Cl)cc([N+](=O)[O-])cc2Cl)cc1`, the Potency result in [9], in assay [2] and in [4] was “inactive” throughout.

On to `Oc1ccc2cc(SSc3ccc4cc(O)ccc4c3)ccc2c1`, for which the Potency result in [9], in assay [4] and in [5] was “inactive” in each case. Further, the Potency in assay [2] was 17.4 µM (active).

As for `CC(C)(C)CC(C)(C)c1ccc(O)c(Cc2ccc(Cl)cc2Cl)c1`, the Potency in [1] is 26.6 µM (active); in [5], 33.5 µM (active).

For the compound `CC(C)(C)C(=O)OCOC(=O)C1N2C(=O)CC2S(=O)(=O)C1(C)C` (centres undefined), the Potency entry in assay [9], in assay [6], in [3], in assay [4] and in [5] was “inactive” each time. In [2], the Potency is 2.11 µM (active).

On to `Oc1ccc(C2(c3ccc(O)cc3)CC3CC2C2CCCC32)cc1` (centres undefined), for which the Potency in assay [1] was 14.9 µM (active); in assay [3], 18.7 µM (active); in assay [8], 47 µM (active).

Take `Nc1nc2ccccc2n1Cc1ccc(F)cc1`: the Potency result in [9], in [3], in assay [5] and in assay [7] was “inactive” each time.

With `O=C(c1ccc(F)cc1)C1CCN(CCn2c(=O)[nH]c3ccccc3c2=O)CC1`, the Potency entry in assay [9], in assay [6], in [2], in assay [3] and in [5] was “inactive” in each case.

As to `O=CC=C(c1ccccc1)c1ccccc1`, the Potency entry in assay [9] was “inactive”.

With `CCN(Cc1cccnc1)C(=O)c1cccc(Cl)c1[C@]1(C)C(=O)N(Cc2ccc(OC)cc2OC)c2ccc(Cl)cc21`, the Potency in assay [1] is 4.08 µM (active); in assay [3] it was 3.63 µM (active); in assay [5] it was 11.5 µM (active); in assay [7], 45.8 µM (active).
